Assay outcomes deposited in PubChem BioAssay by several laboratories.
Hits are enriched below; roughly 2.2% of the tested compounds scored in any of these assays.
LGR2 inh: inhibitors of bursicon-induced LGR2 CRE-luciferase signal, primary screen, cell-based, HEK293, CRE-luciferase reporter, bursicon stimulation | Drosophila bursicon receptor LGR2 (rickets) | bursicon-stimulated, 4 h | inhibition, % at 9.99 µM | actives 0.35% (n = 380,000) | AID 720647, 2013;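 active means drop in luminescence signal, shown as inhibition above about 50% in the replicate tests, limit read from the data, passing the limit was not always enough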;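 further: agonist challenge used bursicon conditioned medium at about half maximal strength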
TROY NFkB inh: inhibitors of TROY-driven NF-kB signaling, primary screen, Q293 LMP1-TROYcd cells, NF-kB luciferase, uHTS; Q293 LMP1-TROYcd NF-kB luciferase reporter, 4 h; inhibition, % at 10 µM; actives 0.98% (n = 360,000); AID 1347056, 2019;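 active means compounds whose plate-normalised and pattern-corrected inhibition of the luciferase reporter signal at the single screening dose is 50% or more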
HSP90 inh: HSP90 inhibitors, primary screen, cell lysate, luminescence; actives 0.91% (n = 290,000); Rabbit reticulocyte lysate, luciferase refolding luminescence, 3 h; Heat shock protein HSP 90 (rabbit reticulocyte lysate; luciferase refolding); inhibition, % at 5.6 µM; AID 1789, 2009;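 active means inhibition above the screen-wide mean plus 3 SD, computed separately per campaign, cut at about 16% in these data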;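 further: inhibitors lower the luminescence because luciferase stays unfolded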
TWEAK-Fn14 inh: inhibitors of TWEAK-Fn14 signaling, primary screen, luciferase reporter cells, uHTS | inhibition, % at 10 µM | TWEAK-stimulated Fn14 reporter cells, luciferase luminescence, 8 h | AID 1159606, 2016 | actives 2% (n = 360,000); in the data active means inhibition above about 50%
Of the large screens only hits and unclear results are named; the others gave an inactive call.

COc1ccc(Oc2ccc(/C=C/C(=O)c3cccc(OC)c3)cc2[N+](=O)[O-])cc1	TWEAK-Fn14 inh 60
Cc1ccnc(NC(=O)c2cccc(OC(F)F)c2)n1	none
O=C1NC[C@@H](c2ccccc2)OC(=O)[C@H](Cc2ccc(F)cc2)C/C=C\C[C@H]1CC(=O)N(CCO)Cc1ccccc1	none (no result: HSP90 inh)
C[C@H](CO)N1C[C@H](C)[C@@H](CN(C)CC2CCCC2)Oc2cc(C3=CCCCC3)ccc2S1(=O)=O	none (no result: TROY NFkB inh, HSP90 inh, TWEAK-Fn14 inh)
COc1cccc(C(C[N+](=O)[O-])c2c(C)[nH]n(-c3ccccc3)c2=O)c1 (stereo not drawn)	HSP90 inh 42
O=C(NCCc1ccccc1)C(c1cccs1)N(C(=O)CCl)c1ccc(Cl)cc1 (stereo not drawn)	TWEAK-Fn14 inh 64.2
CO[C@@H]1CN(C)C(=O)c2cc(NS(=O)(=O)c3cn(C)cn3)ccc2OC[C@H](C)N(Cc2cccc(F)c2)C[C@@H]1C	none (no result: TROY NFkB inh, HSP90 inh, TWEAK-Fn14 inh)
COc1ccc(CNC(=O)C[C@H]2CC[C@@H](NC(=O)c3cccc(F)c3)[C@H](CO)O2)cc1	none (no result: TROY NFkB inh, HSP90 inh, TWEAK-Fn14 inh)
N#Cc1ccccc1Sc1ccccc1C(=O)OCC(=O)NC12CC3CC(CC(C3)C1)C2	TWEAK-Fn14 inh 63
C/C(=N\NC(=O)c1ccc(CN2CCc3ccccc3C2)cc1)c1ccccc1O	TWEAK-Fn14 inh 83
CS(=O)(=O)N1[C@@H]2Cn3c(cccc3=O)[C@H]1[C@@H](C(=O)NCc1ccccc1)[C@@H]2CO	none (no result: TROY NFkB inh, HSP90 inh, TWEAK-Fn14 inh)
CCCCNS(=O)(=O)c1ccc2nc(SCC(N)=O)[nH]c2c1	none
COc1cccc(S(=O)(=O)NCc2ccc(C(=O)Nc3ccc(Cl)cc3)cc2)c1	none
O=C(O)c1cccc(N/N=C/c2cccs2)c1	LGR2 inh 100, HSP90 inh 52
Cc1nc(-c2cccc(NC(=O)c3ccc(Br)o3)c2)cs1	none
CCN1/C(=C/c2ccc3ccccc3[n+]2CCCS(=O)(=O)[O-])C=Cc2cc(C)ccc21	none
C=C1C(=O)C=C2CN(C(=O)c3ccccc3)[C@@](Cc3ccc(F)cc3)(C(=O)OC)[C@@H]12	TROY NFkB inh 81, HSP90 inh 18, TWEAK-Fn14 inh 105 (no result: LGR2 inh)
CCN1C(=O)c2cccc3c(S(=O)(=O)N(C(=O)c4cccnc4)c4ccc(OC)cc4)ccc1c23	TWEAK-Fn14 inh 62
COc1cc(-c2noc(C)c2/C=C/c2ccc(OC(C)=O)cc2)cc(OC)c1OC	TWEAK-Fn14 inh 52
CN1c2ccc(C3=CCCCC3)cc2[C@H]2[C@H](CCN2C(=O)C2CCCCC2)[C@H]1CO	none (no result: TROY NFkB inh, HSP90 inh, TWEAK-Fn14 inh)
CO[C@H]1CN(C)C(=O)c2cc(NC(C)=O)ccc2OC[C@H](C)N(CCC(F)(F)F)C[C@@H]1C	none (no result: TROY NFkB inh, HSP90 inh, TWEAK-Fn14 inh)
O=C(/C=C/c1ccccc1)/C=C/c1ccccc1	TWEAK-Fn14 inh 90
C[C@H]1CN([C@@H](C)CO)C(=O)CCCn2cc(nn2)CO[C@H]1CN(C)C(=O)Nc1ccccc1C(F)(F)F	none (no result: TROY NFkB inh, HSP90 inh, TWEAK-Fn14 inh)
CN(C)/C=N/C1=C(C#N)C(c2ccc(Br)cc2)c2ccc3ccccc3c2O1 (stereo not drawn)	HSP90 inh 16.8
Cn1c(C(=O)OCC(=O)NCCc2ccccc2)cc2sccc21	TWEAK-Fn14 inh 53
COc1ccc2cc3cc(C(=O)NCCN4CCN(c5ccccc5F)CC4)oc3nc2c1	TROY NFkB inh 60, TWEAK-Fn14 inh 67 (no result: LGR2 inh)
Cc1ccc(C(=O)N/N=C/c2ccc([N+](=O)[O-])s2)cc1	TWEAK-Fn14 inh 95 (no result: LGR2 inh)
CCc1cccc(N=c2c([N+](=O)[O-])nn(-c3ccc4c(c3)OCCO4)n2O)c1	TROY NFkB inh 55
C[C@@H]1CN([C@H](C)CO)C(=O)c2cccc(NC(=O)NC3CCCCC3)c2O[C@@H]1CN(C)C	none (no result: TROY NFkB inh, HSP90 inh, TWEAK-Fn14 inh)
COC(=O)c1ccc2c(=O)n(CCCCCC(=O)O)c(=S)[nH]c2c1	TWEAK-Fn14 inh 54
Cn1c(C(=O)Nc2ccc3c(c2)OCCO3)cc2c(=O)n(C)c3ccccc3c21	TWEAK-Fn14 inh 65
O=C1/C(=C\c2cccc([N+](=O)[O-])c2O)SC(=S)N1Cc1ccccc1	TWEAK-Fn14 inh 69
CC(=O)N1CC2(C1)[C@H](c1ccc(-c3ccc(C#N)cc3)cc1)[C@@H](CO)N2C(C)=O	none (no result: TROY NFkB inh, HSP90 inh, TWEAK-Fn14 inh)
Cc1nc(-c2cccc(NC(=O)c3ccc(-n4nccc4C)cc3)c2)cs1	TROY NFkB inh 60, TWEAK-Fn14 inh 74 (no result: HSP90 inh)
CN(C)CC(=O)Nc1ccc2c(c1)[C@@H]1C[C@@H](CC(=O)NCc3cc(F)ccc3F)O[C@H](CO)[C@@H]1O2	none (no result: TROY NFkB inh, HSP90 inh, TWEAK-Fn14 inh)
Cc1cc(C)c2nc(NNC(=O)c3cc(-c4cccs4)nc4ccccc34)sc2c1	none
COC(=O)c1ccc(Sc2nnnn2-c2ccccc2)c([N+](=O)[O-])c1	TWEAK-Fn14 inh 84.1 (no result: LGR2 inh)
CCC1(O)C(=O)OCc2c1cc1n(c2=O)Cc2cc3cc(O)ccc3nc2-1 (stereo not drawn)	LGR2 inh 95, TROY NFkB inh 76, TWEAK-Fn14 inh 70 (no result: HSP90 inh)
C[C@@H]1CCCCO[C@H](CN(C)C(=O)Nc2ccc(F)cc2)[C@H](C)CN([C@@H](C)CO)C(=O)c2cc(NC(=O)C3CCCCC3)ccc2O1	none (no result: TROY NFkB inh, HSP90 inh, TWEAK-Fn14 inh)
CCOC(=O)CC1CCCCN1C(=O)c1cc(COc2cccc3cnccc23)on1 (stereo not drawn)	TWEAK-Fn14 inh 62
C[C@@H]1CN([C@@H](C)CO)C(=O)Cc2cc(NC(=O)Nc3ccc(F)cc3)ccc2O[C@@H]1CN(C)C(=O)Nc1ccc2c(c1)OCO2	none (no result: TROY NFkB inh, HSP90 inh, TWEAK-Fn14 inh)
CN(C(=O)COc1ccccc1C(=O)NCCOc1ccccc1)c1ccccc1	LGR2 inh 88, TROY NFkB inh 62, TWEAK-Fn14 inh 88
COc1ccc(S(=O)(=O)N2CCCC(C(=O)NCC3CCCO3)C2)cc1C (stereo not drawn)	TWEAK-Fn14 inh 93
